# Legend:
# Test in all cases: DAPPL (digital affinity profiling via proximity ligation, sequencing); 10 mM Tris-HCl pH 7.5, 50 mM NaCl, 1 mM DTT, 4% glycerol, room temperature, 30 min; GST-TFs on glutathione beads, 16-mer random dsDNA library, 0.1% formaldehyde crosslink after washing; high values mean tight binding
# FEV = target: T1, FEV (Homo sapiens, UniProt Q99581 1-238); conditions: protein: recombinant; tags: N-terminal GST; dsDNA, one strand shown
# T1 sequence: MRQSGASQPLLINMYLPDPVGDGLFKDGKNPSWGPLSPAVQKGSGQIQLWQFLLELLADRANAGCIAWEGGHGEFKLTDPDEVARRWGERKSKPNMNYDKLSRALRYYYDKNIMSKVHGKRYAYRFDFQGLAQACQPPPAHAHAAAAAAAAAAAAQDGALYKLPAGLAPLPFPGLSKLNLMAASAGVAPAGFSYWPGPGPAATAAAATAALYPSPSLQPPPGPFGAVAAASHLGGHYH
# Method in brief: (§1)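 Beads coated with glutathione captured GST-fused human transcription factors that had been expressed in yeast, and the factors were then given DNA barcodes and pooled with a tag-only sample. The pools were incubated with 200 nmole of a random double-stranded 16-mer DNA library in Tris/NaCl/DTT/glycerol buffer for 30 min at room temperature, washed, crosslinked with 0.1% formaldehyde and proximity-ligated with BsaI/T4 ligase at 37 °C for 1 h. PCR amplification and Illumina NextSeq500 sequencing came last. Binding signal is each hexamer's read frequency for a factor divided by its frequency for the tag-only sample.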
# ETV5 = ETV5 (Homo sapiens, UniProt P41161 1-510); conditions: protein: recombinant; tags: N-terminal GST; dsDNA, one strand shown
# ETV5, sequence (P41161 whole entry): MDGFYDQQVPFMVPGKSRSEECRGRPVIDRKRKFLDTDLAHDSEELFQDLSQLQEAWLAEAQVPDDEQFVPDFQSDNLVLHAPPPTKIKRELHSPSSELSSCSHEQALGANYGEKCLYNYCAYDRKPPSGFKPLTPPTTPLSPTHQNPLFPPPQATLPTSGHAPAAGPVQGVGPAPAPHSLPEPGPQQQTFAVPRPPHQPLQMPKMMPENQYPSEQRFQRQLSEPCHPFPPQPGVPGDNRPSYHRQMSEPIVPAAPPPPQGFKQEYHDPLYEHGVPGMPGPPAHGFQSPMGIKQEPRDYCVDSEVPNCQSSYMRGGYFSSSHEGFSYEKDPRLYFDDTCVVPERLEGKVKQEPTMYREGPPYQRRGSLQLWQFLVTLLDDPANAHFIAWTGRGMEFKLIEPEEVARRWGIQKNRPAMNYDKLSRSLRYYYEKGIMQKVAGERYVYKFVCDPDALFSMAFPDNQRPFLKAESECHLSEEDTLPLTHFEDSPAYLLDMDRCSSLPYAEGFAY
# Method in brief: as §1
# HSF1 = HSF1 (Homo sapiens, UniProt Q00613 1-529); conditions: protein: recombinant; tags: N-terminal GST; chain copies: 3; dsDNA, one strand shown
# HSF1, sequence (Q00613 whole entry): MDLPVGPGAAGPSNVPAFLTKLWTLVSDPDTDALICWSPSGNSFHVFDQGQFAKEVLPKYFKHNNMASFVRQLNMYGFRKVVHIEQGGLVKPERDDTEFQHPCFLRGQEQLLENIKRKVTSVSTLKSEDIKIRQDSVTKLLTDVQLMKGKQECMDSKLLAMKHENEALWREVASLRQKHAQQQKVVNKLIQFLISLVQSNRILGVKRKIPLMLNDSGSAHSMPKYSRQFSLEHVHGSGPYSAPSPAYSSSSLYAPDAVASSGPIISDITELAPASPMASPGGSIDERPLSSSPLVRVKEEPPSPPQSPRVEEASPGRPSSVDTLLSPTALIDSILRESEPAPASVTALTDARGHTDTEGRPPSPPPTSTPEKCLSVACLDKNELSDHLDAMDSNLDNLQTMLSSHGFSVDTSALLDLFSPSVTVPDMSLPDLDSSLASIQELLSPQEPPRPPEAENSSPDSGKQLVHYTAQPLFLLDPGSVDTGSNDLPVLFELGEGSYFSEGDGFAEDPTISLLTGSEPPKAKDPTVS
# Method in brief: as §1
# SPIC = target: T2, SPIC (Homo sapiens, UniProt Q8N5J4 1-248); conditions: protein: recombinant; tags: N-terminal GST; dsDNA, one strand shown
# T2 sequence: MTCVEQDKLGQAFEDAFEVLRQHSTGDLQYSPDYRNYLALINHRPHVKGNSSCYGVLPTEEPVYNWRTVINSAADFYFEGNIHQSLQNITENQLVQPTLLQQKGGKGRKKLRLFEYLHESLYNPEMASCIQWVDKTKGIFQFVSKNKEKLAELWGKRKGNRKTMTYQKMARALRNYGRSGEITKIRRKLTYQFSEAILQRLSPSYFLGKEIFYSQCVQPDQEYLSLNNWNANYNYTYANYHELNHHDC
# Method in brief: as §1
# ELF4 = ELF4 (Homo sapiens, UniProt Q99607 1-663); conditions: protein: recombinant; tags: N-terminal GST; dsDNA, one strand shown
# ELF4, sequence (Q99607 whole entry): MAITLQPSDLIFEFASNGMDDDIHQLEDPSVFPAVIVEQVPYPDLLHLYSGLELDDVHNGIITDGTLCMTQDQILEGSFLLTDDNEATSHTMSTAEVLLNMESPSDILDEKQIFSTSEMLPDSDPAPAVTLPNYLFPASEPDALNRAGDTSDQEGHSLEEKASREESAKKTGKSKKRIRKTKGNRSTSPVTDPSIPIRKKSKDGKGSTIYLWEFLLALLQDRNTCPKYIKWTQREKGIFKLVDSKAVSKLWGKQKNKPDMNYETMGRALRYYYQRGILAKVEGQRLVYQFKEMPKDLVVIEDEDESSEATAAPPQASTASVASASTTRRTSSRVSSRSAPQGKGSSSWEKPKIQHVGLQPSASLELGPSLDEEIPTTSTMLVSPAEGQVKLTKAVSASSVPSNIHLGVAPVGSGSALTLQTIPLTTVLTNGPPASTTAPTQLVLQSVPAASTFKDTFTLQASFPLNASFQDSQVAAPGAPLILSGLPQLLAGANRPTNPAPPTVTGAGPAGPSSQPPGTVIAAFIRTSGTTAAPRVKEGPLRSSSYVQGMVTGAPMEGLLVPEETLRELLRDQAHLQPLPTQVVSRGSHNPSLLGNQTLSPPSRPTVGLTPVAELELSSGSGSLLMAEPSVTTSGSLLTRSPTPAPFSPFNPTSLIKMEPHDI
# Method in brief: as §1
# ELK4 = target: T3, ELK4 (Homo sapiens, UniProt P28324-2 1-405); conditions: protein: recombinant; tags: N-terminal GST; dsDNA, one strand shown
# T3 sequence: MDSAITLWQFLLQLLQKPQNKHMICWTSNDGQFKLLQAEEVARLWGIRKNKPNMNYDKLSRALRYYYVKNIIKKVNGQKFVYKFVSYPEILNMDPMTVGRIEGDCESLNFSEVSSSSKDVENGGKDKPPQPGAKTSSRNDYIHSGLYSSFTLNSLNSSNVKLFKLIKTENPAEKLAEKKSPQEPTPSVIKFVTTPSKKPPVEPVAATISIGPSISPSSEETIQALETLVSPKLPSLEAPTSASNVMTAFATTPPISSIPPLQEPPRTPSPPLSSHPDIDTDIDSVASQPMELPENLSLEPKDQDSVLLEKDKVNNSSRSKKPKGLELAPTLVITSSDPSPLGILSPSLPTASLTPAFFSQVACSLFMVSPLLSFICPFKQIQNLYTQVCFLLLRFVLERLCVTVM
# Method in brief: as §1
# ETV2 = target: T4, ETV2 (Homo sapiens, UniProt O00321 1-342); conditions: protein: recombinant; tags: N-terminal GST; dsDNA, one strand shown
# T4 sequence: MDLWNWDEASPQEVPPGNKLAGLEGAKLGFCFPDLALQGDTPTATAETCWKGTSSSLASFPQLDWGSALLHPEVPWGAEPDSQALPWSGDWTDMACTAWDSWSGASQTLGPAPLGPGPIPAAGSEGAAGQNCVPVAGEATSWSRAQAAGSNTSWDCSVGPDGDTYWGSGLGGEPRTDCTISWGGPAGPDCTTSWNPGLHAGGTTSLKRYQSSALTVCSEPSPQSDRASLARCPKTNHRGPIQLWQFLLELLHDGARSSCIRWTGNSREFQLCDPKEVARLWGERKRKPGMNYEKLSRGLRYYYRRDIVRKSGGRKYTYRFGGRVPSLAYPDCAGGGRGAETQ
# Method in brief: as §1
# ELF3 = target: T5, ELF3 (Homo sapiens, UniProt P78545 1-371); conditions: protein: recombinant; tags: N-terminal GST; dsDNA, one strand shown
# T5 sequence: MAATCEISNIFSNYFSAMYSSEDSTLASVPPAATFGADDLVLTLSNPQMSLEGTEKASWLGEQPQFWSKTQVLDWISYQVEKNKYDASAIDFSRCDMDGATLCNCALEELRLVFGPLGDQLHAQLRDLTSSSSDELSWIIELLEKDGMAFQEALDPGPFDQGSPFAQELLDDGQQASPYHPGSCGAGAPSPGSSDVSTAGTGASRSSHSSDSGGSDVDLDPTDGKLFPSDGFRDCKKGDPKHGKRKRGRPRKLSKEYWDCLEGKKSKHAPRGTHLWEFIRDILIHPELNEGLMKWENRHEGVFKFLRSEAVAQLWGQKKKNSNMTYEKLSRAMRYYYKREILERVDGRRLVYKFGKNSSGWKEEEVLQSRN
# Method in brief: as §1
# CRX = CRX (Homo sapiens, UniProt O43186 1-299); conditions: protein: recombinant; tags: N-terminal GST; dsDNA, one strand shown
# CRX, sequence (O43186 whole entry): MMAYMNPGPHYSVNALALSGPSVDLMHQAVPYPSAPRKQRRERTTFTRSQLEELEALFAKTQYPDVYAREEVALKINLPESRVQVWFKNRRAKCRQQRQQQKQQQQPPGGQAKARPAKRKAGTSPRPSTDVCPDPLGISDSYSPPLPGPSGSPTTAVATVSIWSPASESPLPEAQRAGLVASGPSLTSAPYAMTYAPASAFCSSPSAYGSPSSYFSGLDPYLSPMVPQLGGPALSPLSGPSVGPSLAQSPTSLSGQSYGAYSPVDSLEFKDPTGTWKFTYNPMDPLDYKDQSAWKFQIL
# Method in brief: as §1
# ETV1 = ETV1 (Homo sapiens, UniProt P50549 1-477); conditions: protein: recombinant; tags: N-terminal GST; dsDNA, one strand shown
# ETV1, sequence (P50549 whole entry): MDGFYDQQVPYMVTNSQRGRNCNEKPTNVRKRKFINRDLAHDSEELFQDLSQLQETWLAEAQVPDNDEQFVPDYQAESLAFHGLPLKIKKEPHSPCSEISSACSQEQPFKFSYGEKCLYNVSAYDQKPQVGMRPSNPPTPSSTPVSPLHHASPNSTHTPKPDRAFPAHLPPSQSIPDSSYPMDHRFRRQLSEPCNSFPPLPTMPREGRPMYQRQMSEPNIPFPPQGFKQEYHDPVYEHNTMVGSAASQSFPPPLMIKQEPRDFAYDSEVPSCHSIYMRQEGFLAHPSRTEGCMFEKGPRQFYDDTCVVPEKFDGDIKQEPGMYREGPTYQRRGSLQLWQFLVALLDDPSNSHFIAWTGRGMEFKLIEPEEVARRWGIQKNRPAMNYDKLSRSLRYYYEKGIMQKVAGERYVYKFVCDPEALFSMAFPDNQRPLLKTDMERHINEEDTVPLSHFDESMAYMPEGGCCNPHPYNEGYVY
# Method in brief: as §1
# ERF = target: T6, ERF (Homo sapiens, UniProt P50548 1-548); conditions: protein: recombinant; tags: N-terminal GST; dsDNA, one strand shown
# T6 sequence: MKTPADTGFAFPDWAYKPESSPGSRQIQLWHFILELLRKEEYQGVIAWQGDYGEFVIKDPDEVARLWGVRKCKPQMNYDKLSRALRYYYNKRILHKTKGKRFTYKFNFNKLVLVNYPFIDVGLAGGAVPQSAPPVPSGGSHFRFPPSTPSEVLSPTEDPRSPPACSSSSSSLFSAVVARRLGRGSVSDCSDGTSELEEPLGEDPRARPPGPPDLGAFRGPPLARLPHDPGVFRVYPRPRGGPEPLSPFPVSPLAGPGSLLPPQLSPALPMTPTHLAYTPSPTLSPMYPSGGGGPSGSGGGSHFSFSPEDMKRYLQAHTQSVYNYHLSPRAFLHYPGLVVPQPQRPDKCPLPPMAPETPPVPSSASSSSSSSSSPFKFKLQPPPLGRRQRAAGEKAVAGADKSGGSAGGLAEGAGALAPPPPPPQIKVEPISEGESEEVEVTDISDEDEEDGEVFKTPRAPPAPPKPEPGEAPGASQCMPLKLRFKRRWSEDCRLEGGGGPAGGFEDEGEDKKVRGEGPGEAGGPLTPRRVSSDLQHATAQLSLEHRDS
# Method in brief: as §1
# ETV3L = target: T7, ETV3L (Homo sapiens, UniProt Q6ZN32 1-361); conditions: protein: recombinant; tags: N-terminal GST; dsDNA, one strand shown
# T7 sequence: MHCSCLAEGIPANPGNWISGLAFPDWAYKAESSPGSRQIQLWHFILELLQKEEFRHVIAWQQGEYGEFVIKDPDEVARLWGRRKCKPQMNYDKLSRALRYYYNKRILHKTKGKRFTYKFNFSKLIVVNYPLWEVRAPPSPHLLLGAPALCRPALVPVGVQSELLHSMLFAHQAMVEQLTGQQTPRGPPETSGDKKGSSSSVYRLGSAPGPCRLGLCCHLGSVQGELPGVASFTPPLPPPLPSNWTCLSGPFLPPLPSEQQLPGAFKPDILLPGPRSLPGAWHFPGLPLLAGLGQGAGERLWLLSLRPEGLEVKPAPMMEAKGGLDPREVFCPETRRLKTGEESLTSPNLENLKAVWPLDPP
# Method in brief: as §1
# ETS2 = target: T8, ETS2 (Homo sapiens, UniProt P15036 1-469); conditions: protein: recombinant; tags: N-terminal GST; dsDNA, one strand shown
# T8 sequence: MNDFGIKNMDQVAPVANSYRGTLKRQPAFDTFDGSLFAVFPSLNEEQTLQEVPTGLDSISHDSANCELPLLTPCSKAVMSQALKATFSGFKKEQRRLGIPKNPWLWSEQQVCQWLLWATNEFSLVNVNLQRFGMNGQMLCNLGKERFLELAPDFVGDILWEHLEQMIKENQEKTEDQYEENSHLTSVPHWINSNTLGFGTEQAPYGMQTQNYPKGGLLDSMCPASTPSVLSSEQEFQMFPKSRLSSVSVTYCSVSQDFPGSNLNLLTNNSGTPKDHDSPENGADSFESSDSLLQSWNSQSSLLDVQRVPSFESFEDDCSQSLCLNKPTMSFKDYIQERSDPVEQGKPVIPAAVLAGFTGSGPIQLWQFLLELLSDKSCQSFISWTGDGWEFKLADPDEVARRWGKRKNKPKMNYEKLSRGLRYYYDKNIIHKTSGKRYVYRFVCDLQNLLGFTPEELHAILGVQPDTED
# Method in brief: as §1
# SPDEF = target: T9, SPDEF (Homo sapiens, UniProt O95238 1-335); conditions: protein: recombinant; tags: N-terminal GST; dsDNA, one strand shown
# T9 sequence: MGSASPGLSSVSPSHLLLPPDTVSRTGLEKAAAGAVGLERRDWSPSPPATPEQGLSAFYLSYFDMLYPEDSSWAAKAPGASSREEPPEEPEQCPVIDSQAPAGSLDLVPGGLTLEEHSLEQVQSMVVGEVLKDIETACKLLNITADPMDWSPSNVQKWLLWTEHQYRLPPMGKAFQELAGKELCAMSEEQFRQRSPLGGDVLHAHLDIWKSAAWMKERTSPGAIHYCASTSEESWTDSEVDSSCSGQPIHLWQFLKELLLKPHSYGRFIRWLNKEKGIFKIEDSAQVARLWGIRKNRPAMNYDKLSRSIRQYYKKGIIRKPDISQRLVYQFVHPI
# Method in brief: as §1
# ETV7 = target: T10, ETV7 (Homo sapiens, UniProt Q9Y603 1-341); conditions: protein: recombinant; tags: N-terminal GST; dsDNA, one strand shown
# T10 sequence: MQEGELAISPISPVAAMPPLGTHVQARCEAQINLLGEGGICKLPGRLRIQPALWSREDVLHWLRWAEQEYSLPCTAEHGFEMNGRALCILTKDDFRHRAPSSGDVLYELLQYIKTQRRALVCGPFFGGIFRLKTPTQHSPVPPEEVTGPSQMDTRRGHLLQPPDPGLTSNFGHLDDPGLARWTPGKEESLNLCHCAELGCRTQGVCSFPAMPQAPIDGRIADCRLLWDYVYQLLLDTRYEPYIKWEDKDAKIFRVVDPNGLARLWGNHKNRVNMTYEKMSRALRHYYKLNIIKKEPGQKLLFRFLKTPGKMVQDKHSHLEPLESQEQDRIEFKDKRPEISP
# Method in brief: as §1
# ELF5 = target: T11, ELF5 (Homo sapiens, UniProt Q9UKW6-2 1-255); conditions: protein: recombinant; tags: N-terminal GST; dsDNA, one strand shown
# T11 sequence: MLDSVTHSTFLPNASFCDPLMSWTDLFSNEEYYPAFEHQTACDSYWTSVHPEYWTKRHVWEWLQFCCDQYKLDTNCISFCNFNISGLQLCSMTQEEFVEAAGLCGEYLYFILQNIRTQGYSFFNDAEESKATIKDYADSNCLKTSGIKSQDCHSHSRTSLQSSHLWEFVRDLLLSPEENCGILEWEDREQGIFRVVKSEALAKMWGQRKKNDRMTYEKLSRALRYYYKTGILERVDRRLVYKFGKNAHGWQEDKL
# Method in brief: as §1
# ETV3 = target: T12, ETV3 (Homo sapiens, UniProt P41162-2 1-143); conditions: protein: recombinant; tags: N-terminal GST; dsDNA, one strand shown
# T12 sequence: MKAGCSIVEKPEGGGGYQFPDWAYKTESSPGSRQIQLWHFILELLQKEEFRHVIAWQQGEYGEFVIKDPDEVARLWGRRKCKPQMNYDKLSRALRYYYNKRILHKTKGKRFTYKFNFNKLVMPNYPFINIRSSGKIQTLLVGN
# Method in brief: as §1
# ETV6 = ETV6 (Homo sapiens, UniProt P41212 1-452); conditions: protein: recombinant; tags: N-terminal GST; dsDNA, one strand shown
# ETV6, sequence (P41212 whole entry): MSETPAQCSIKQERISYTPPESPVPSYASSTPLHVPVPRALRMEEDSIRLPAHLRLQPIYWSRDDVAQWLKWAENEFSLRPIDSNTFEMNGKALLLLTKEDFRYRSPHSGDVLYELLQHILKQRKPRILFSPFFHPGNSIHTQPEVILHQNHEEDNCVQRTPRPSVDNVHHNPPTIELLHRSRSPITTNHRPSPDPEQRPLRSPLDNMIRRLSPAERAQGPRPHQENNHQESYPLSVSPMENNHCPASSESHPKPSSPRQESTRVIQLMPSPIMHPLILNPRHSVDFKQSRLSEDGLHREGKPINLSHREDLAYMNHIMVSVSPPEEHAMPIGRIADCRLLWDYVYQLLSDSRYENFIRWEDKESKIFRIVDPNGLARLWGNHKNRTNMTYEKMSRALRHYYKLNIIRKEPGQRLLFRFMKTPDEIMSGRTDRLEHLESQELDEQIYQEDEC
# Method in brief: as §1
sequence,measurement,setting,value
GCCTTC,binding signal,FEV,"1.57 fold enrichment (6-mer frequency, TF over GST control)"
same,binding signal,ETV5,"1.56 fold enrichment (6-mer frequency, TF over GST control)"
same,binding signal,HSF1,"1.49 fold enrichment (6-mer frequency, TF over GST control)"
same,binding signal,SPIC,"1.71 fold enrichment (6-mer frequency, TF over GST control)"
same,binding signal,ELF4,"1.6 fold enrichment (6-mer frequency, TF over GST control)"
same,binding signal,ELK4,"1.64 fold enrichment (6-mer frequency, TF over GST control)"
same,binding signal,ETV2,"1.63 fold enrichment (6-mer frequency, TF over GST control)"
same,binding signal,ELF3,"1.41 fold enrichment (6-mer frequency, TF over GST control)"
same,binding signal,CRX,"1.2 fold enrichment (6-mer frequency, TF over GST control)"
same,binding signal,ETV1,"1.66 fold enrichment (6-mer frequency, TF over GST control)"
same,binding signal,ERF,"1.47 fold enrichment (6-mer frequency, TF over GST control)"
same,binding signal,ETV3L,"1.45 fold enrichment (6-mer frequency, TF over GST control)"
same,binding signal,ETS2,"1.44 fold enrichment (6-mer frequency, TF over GST control)"
same,binding signal,SPDEF,"1.47 fold enrichment (6-mer frequency, TF over GST control)"
same,binding signal,ETV7,"1.47 fold enrichment (6-mer frequency, TF over GST control)"
same,binding signal,ELF5,"1.67 fold enrichment (6-mer frequency, TF over GST control)"
same,binding signal,ETV3,"1.63 fold enrichment (6-mer frequency, TF over GST control)"
same,binding signal,ETV6,"1.47 fold enrichment (6-mer frequency, TF over GST control)"

# From article PMC7862700, “An all-to-all approach to the identification of sequence-specific readers for epigenetic DNA modifications on cytosine”
